BAZ2B block: inhibitors of human BAZ2B bromodomain; AlphaScreen BAZ2B-H3K14Ac peptide displacement; hit rate 4.4% among 360,000; Potency, µM (top dose mostly 114 µM), hits mostly inhibitors; also: nearly all actives have a fitted effect of over 60% in size
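Compounds, titrated to a top concentration of 110 uM, were incubated 30 min at room temperature with preformed BAZ2B/acetyl-K14 H3 peptide complex (50 nM each). Proximity signal was measured by AlphaScreen after 20 min with beads.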
HP1b chromo inh: blocks HP1-beta chromodomain binding to methylated histone tails; P83916; AlphaScreen HP1-beta / biotin-H3K9me3 peptide binding; Potency, µM (series often up to 114 µM), hits mostly inhibitors; hit rate 0.56% among 390,000; AID 540317; also: nearly all actives have a fitted effect of over 70% in size
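HP1-beta protein (50 nM final) preincubated 30 min at room temperature with biotinylated H3(1-18)K9me3 peptide (50 nM) in PBS pH 7.4, 0.01% Tween-20, then compound added for 30 min. AlphaScreen streptavidin donor/nickel chelate acceptor beads (10 ug/mL final), 30 min dark, luminescence read.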
PLK1 PBD block: PLK1 (human) polo-box domain binding inhibition. hit rate 2.8% among 360,000. Potency, µM, hits mostly inhibitors. Plk1 PBD binding of FITC phosphopeptide, fluorescence polarization. P53350. AID 720504; also: series mostly up to about 57 µM; nearly all actives have a fitted effect of over 65% in size
Sfp inh: Sfp phosphopantetheinyl transferase inhibition; Biochemical Sfp PPTase activity, qHTS; Potency, µM, hits mostly inhibitors; hit rate 3.5% among 310,000; AID 1490;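 also: the enzyme is Sfp with the accession as filed and its product quenches rhodamine fluorescence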
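Step 1, compound plus 15 nM Sfp-PPTase, 15 min, room temperature. Step 2, add rhodamine-CoA (5 uM) and BHQ-2-YbbR (12.5 uM). Step 3, read 525/598 nm fluorescence at 0 and 30 min.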
JMJD2A Tudor: JMJD2A Tudor domain (human) inhibition; O75164; AlphaScreen JMJD2A-Tudor / H3K4me3 peptide binding; Potency, µM (doses to about 114 µM), most hits filed as inhibitors; hit rate 4.4% among 390,000; AID 504339; also: nearly all actives have a fitted effect of over 50% in size
Target sequence (O75164 whole entry, looked up, the tested form may be a part): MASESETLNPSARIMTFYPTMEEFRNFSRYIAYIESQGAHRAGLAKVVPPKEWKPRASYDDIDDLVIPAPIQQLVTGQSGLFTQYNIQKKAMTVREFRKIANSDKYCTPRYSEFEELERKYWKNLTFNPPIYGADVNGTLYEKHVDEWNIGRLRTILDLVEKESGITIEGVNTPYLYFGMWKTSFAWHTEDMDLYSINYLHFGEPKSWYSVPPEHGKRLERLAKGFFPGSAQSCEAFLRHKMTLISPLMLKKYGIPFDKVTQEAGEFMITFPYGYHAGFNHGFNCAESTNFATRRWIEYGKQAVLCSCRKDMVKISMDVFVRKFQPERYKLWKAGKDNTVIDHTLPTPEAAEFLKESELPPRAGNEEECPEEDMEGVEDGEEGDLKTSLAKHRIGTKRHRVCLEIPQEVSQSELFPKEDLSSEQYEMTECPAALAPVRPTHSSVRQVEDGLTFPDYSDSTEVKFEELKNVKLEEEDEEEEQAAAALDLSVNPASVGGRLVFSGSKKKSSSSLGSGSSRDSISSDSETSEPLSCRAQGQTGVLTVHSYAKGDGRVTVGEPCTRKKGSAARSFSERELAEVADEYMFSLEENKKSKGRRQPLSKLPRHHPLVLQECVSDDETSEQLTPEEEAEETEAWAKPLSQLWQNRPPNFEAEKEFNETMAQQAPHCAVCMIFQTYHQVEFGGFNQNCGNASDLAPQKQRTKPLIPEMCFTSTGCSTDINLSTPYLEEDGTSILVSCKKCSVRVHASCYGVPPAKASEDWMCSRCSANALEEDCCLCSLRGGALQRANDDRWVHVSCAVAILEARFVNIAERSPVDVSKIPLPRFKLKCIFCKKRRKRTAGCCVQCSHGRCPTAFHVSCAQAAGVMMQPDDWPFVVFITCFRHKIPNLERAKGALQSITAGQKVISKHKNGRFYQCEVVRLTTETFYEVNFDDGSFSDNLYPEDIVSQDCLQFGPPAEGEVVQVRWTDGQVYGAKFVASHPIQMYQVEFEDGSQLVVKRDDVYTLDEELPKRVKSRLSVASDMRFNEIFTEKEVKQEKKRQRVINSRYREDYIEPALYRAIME
G9a inh: inhibitors of human histone lysine methyltransferase G9a | Q96KQ7 | G9a H3K9 monomethylation, AlphaScreen, 2 h | Potency, µM (highest dose often 102 µM), actives largely listed as inhibitors | hit rate 8.8% among 350,000 | AID 504332; also: nearly all actives have a fitted effect of over 75% in size
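Methyltransferase reactions run at room temperature for 2 h (20 nM enzyme, 500 nM biotin-H3K9 peptide, 20 uM SAM) after a 15 min compound preincubation; product detected by AlphaScreen beads and anti-H3K9me1 antibody.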
Numbers stand for hits; 0 = inactive; ? = inconclusive; - = not tested or not shown; [ ] = dose if it differs, or a comment. An excerpt weighted towards active compounds, which were near 12% of everything screened. Calls follow the shape of the dose curve; as a rule, active = well fitted curve in the direction sought with a large enough effect; inconclusive = small, poorly fitted or top-dose-only effect, or another doubt; inactive = no such curve, though single readings can be large; an effect the other way counts as inactive or inconclusive.

SMILES	BAZ2B block	HP1b chromo inh	PLK1 PBD block	Sfp inh	JMJD2A Tudor	G9a inh
Cc1ccc2nc(N3CCN(C)CC3)c(C=O)c(=O)n2c1	0	0	0	0	0	0
Cc1ccccc1OCCCCn1c(-c2ccc(Cl)cc2)nc2ccccc2c1=O	0	0	-	-	0	0
CCc1cc2c(cc3c(=O)n(CC(=O)NCCCN4CCCCCC4)nc(CC)n32)s1	0	0	0	0	0	50.1µM
Cc1ccc(/C=N/n2c(C3CCCCC3)n[nH]c2=S)s1	0	0	0	0	0	8.91µM
COc1ccc(-c2cc(C(=O)NCc3ccc(F)cc3)c3c(-c4ccc(F)cc4)[nH]nc3n2)cc1OC	0	0	-	-	0	0
CCc1ccc(-c2nc(CCl)cs2)cc1	0	0	0	0	0	?
Cc1ccc(OC(C)C(=O)Nc2ccc3c(c2)n(C)c(=O)n3C)c(C)c1 (stereo not given)	56.2µM	0	0	0	0	0
Cc1ccc(C2C(=O)c3ccccc3C2=O)cc1	?	0	0	0	0	?
Cc1ccc(CN2CCC[C@]3(N[C@H](c4ccc(C(F)(F)F)cc4)[C@@H]4C(=O)N(Cc5ccccc5)C(=O)[C@@H]43)C2=O)cc1	-	-	0	-	-	-
CCOC(=O)C(=O)N/N=C(/c1ccccc1)c1ccc(OC)cc1	0	0	0	0	0	0
CCCCc1n[nH]c(=S)n1Cc1ccccc1	0	0	0	0	3.98µM	?
CN(C)CCN1CCN(C2CN(Cc3cn(Cc4ccccc4C(F)(F)F)nn3)S(=O)(=O)C2)CC1 (stereo not given)	-	-	0	-	-	-
OCCNc1nc(N2CCN(Cc3ccccc3)CC2)nc2ccccc12	0	0	0	0	0	?
CC(C(=O)N1CCc2ccccc21)N1CCc2ccccc2C1 (stereo not given)	0	0	0	0	0	0
Cc1cccc(NC(c2ccc(O)cc2)c2ccc3ccc(C)nc3c2O)n1 (stereo not given)	?	?	4.23µM	?	44.7µM	4.47µM
COc1ccccc1N1CCN(C(=O)CSc2ncnc3scc(-c4ccccc4)c23)CC1	0	0	15µM	0	?	0
Cc1cc(C)n(-c2cc(-n3nc(C)cc3C)ncn2)n1	0	0	0	0	0	?
O=C(Cn1ncc2c3ccccc3n(Cc3ccccc3F)c2c1=O)NCc1ccccc1Cl	0	0	-	-	0	0
CCCNC(=O)C1(C)CCCN(Cc2ccc3ccccc3c2)C1 (stereo not given)	-	-	0	-	-	-
CCCCn1c(N)c(N(CC(C)C)C(=O)CSCc2c(C)noc2C)c(=O)[nH]c1=O	0	0	0	-	0	45µM
CCNc1nc(NCC)nc(N/N=C/c2ccc(N(C)C)cc2)n1	44.7µM	0	0	0	?	50.1µM
CCOC(=O)C1CCN(C(=O)CSCc2nc(-c3ccc(OCC)cc3)oc2C)CC1	0	0	0	0	0	0
COc1ccc2c3c(ccc2c1)C(=O)/C(=C/O)CC3	-	35.5µM	4.23µM	-	7.94µM	-
O=C(c1ccc(F)cc1F)N(Cc1ccccn1)Cc1ccco1	?	0	0	0	?	22µM
C=CCn1c(N)c(C(=O)NCC2CCCO2)sc1=S (stereo not given)	0	0	29.9µM	0	0[11.4 µM]	0[12.7 µM]
SMILES	BAZ2B block	HP1b chromo inh	PLK1 PBD block	Sfp inh	JMJD2A Tudor	G9a inh
CC1=C(C(N)=O)S(=O)(=O)c2ccccc21	0	0	21µM	0	?	0
CN(C)S(=O)(=O)n1cc(/C=C(\NC(=O)c2ccccc2F)C(=O)N2CCOCC2)c2ccccc21	0	0	19µM	0	?	0
CSc1nnc(-c2sc3cc(C(F)(F)F)cnc3c2-c2cccnc2)n1C	0	0	0	0	0	50.1µM
COc1ccccc1C1C2=C(N=c3s/c(=C/c4cccc(OCC(=O)O)c4)c(=O)n31)c1ccccc1CC2 (stereo not given)	50µM	?	?	79µM	35µM	14µM
CSc1ccccc1OCc1cc(C(=O)N2CCSCC2)no1	0	0	0	0	0	?
CCCSc1nnc(-c2cnn(-c3ccccc3)c2-n2cccc2)n1C	0	0	0	0	0	12.6µM
CC(C)(C)NC(=O)COc1ccc(CNCc2cccnc2)cc1	?	0	?	0	89.1µM	0
Cn1c(N)c(C(=O)CSc2ncn[nH]2)c(=O)n(C)c1=O	0	0	0	0	0	0
Cc1cc2nnc(SC(C)C)n2c2ccccc12	0	0	0	0	0	0

High-throughput results deposited in PubChem by National Center for Advancing Translational Sciences (NCATS).
